Source: PubChem BioAssay (EPA / NIEHS)
Results filed as inconclusive are left out. Calls of active or inactive are those of the source. The calls were made as follows: active = hit-call score of the fitted dose curve at least 0.9, where 1 is the maximum; inconclusive = response in the unintended direction; inactive = score below 0.9.

Key:
[1] = target: rat CYP1A2, Cyp1a2 (gene 24297) (UniProt P04799); test: NVS_ADME_rCYP1A2: NovaScreen (NVS) CYP450-related Enzyme Activity (ADME) Assay for rat CYP1A2 (AID 2283115)
How it was run: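 Cell-free recombinant rat enzyme with fluorogenic substrate, read by fluorescence intensity 1 hour after dosing. Loss of signal versus acetonitrile negative control; primary screen at 10 uM in duplicate, actives followed in concentration series.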

[2] = target: rat CYP2C12, Cyp2c12 (gene 25011) (UniProt P11510); test: NVS_ADME_rCYP2C12: NovaScreen (NVS) CYP450-related Enzyme Activity (ADME) Assay for rat CYP2C12 (AID 2283119)
How it was run: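 Cell-free recombinant rat CYP2C12 activity read by fluorescence 0.5 h after dosing; loss of signal versus acetonitrile control. Primary screen in duplicate at 10 uM; actives then run in concentration-response format.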

[3] = target: rat CYP2D2, Cyp2d26 (gene 25053) (UniProt P10634); test: NVS_ADME_rCYP2D2: NovaScreen (NVS) CYP450-related Enzyme Activity (ADME) Assay for rat CYP2D2 (AID 2283124)
How it was run: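 Recombinant rat CYP2D2 in a cell-free fluorogenic activity assay, fluorescence read 0.75 h after dosing. Primary screen in duplicate at 10 uM; actives re-run singly in concentration-response to 20 uM, relative to acetonitrile.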

rat CYP3A1, gene 25642 = test: NVS_ADME_rCYP3A1: NovaScreen (NVS) CYP450-related Enzyme Activity (ADME) Assay for rat CYP3A1 (AID 2283126)
How it was run: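 Cell-free recombinant CYP assay with fluorescent substrate, read 0.5 h after dosing. Screened at 10 uM in duplicate, hits at up to 20 uM in concentration-response; loss of signal versus acetonitrile baseline.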

[4] = target: rat CYP3A2, Cyp3a2 (gene 266682) (UniProt P05183); test: NVS_ADME_rCYP3A2: NovaScreen (NVS) CYP450-related Enzyme Activity (ADME) Assay for rat CYP3A2 (AID 2283128)
How it was run: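 Cell-free rat CYP3A2 enzyme assay with fluorescent substrate, read 0.5 h after dosing. Primary duplicate screen at 10 uM; actives run in concentration-response up to 20 uM, relative to acetonitrile baseline.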

[5] = target: human Acetylcholinesterase (AChE), ACHE (gene 43) (UniProt P22303); test: NVS_ENZ_hAChE: NovaScreen (NVS) Enzymatic Assay for human Acetylcholinesterase (AChE) (AID 2283129)
How it was run: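 Cell-free colorimetric enzyme-activity assay; compounds read 0.33 hour after dosing, loss of signal vs DMSO baseline. Primary screen in duplicate at 25 uM single concentration, with active compounds retested in concentration series.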

[6] = target: human AMP-activated Protein Kinase, alpha 1 (AMPKa1), PRKAA1 (gene 5562) (UniProt Q13131); test: NVS_ENZ_hAMPKa1: NovaScreen (NVS) Enzymatic Assay for human AMP-activated Protein Kinase, alpha 1 (AMPKa1) (AID 2283130)
How it was run: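 Recombinant human AMPKα1 activity was measured cell-free by fluorescent substrate conversion with electrophoretic mobility-shift separation, 1 h after dosing. Duplicate single-point screening was at 25 uM; actives (≥30% inhibition) were retested in concentration-response up to 50 uM.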

[7] = target: human AKT serine/threonine Kinase 1 (AKT1), AKT1 (gene 207) (UniProt P31749); test: NVS_ENZ_hAKT1: NovaScreen (NVS) Enzymatic Assay for human AKT serine/threonine Kinase 1 (AKT1) (AID 2283138)
How it was run: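 Signal loss relative to DMSO, measured by fluorescence after electrophoretic separation of substrate and product, indicates inhibition of recombinant enzyme. Readings at 1 h; screening at 25 uM, follow-up curves up to 50 uM.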

rat CYP2C6, gene 293989 = test: NVS_ADME_rCYP2C6: NovaScreen (NVS) CYP450-related Enzyme Activity (ADME) Assay for rat CYP2C6 (AID 2283120)
How it was run: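 Cell-free recombinant rat CYP2C6 with fluorogenic substrate, read by fluorescence 1 h after dosing; acetonitrile as negative control. Primary screen at 10 uM in duplicate, actives then in concentration-response up to 20 uM.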

[8] = target: rat CYP2A2, Cyp2a2 (gene 24895) (UniProt P15149); test: NVS_ADME_rCYP2A2: NovaScreen (NVS) CYP450-related Enzyme Activity (ADME) Assay for rat CYP2A2 (AID 2283116)
How it was run: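 Cell-free recombinant rat CYP2A2 activity with fluorogenic substrate, fluorescence read 0.2 h after dosing. Chemicals screened at 10 uM in duplicate, hits then run in concentration-response up to 20 uM; signal loss versus acetonitrile baseline.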

Caspase-1 (Homo sapiens) = Caspase-1 (Homo sapiens) (UniProt P29466); test: NVS_ENZ_hCASP1: NovaScreen (NVS) Enzymatic Assay for human Caspase 1 (CASP1) (AID 2283132)
How it was run: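 Cell-free enzymatic assay with E. coli-expressed recombinant protein; fluorescence intensity read 1 hour after dosing. Single-concentration duplicate screen at 25 uM, then concentration-response up to 50 uM; activity fitted relative to DMSO, loss of signal meaning inhibition.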

[9] = target: human Acid Phosphatase 1 (ACP1), ACP1 (gene 52) (UniProt P24666); test: NVS_ENZ_hACP1: NovaScreen (NVS) Enzymatic Assay for human Acid Phosphatase 1 (ACP1) (AID 2283136)
How it was run: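 Recombinant enzyme expressed in Sf9 cells, tested cell-free; activity read by fluorescence with electrophoretic mobility shift separation of substrate and product, 1.5 h after dosing. Primary screen in duplicate at 25 uM, actives then run in concentration series; loss of signal versus DMSO.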

[10] = target: human Caspase 5 (CASP5), CASP5 (gene 838) (UniProt P51878); test: NVS_ENZ_hCASP5: NovaScreen (NVS) Enzymatic Assay for human Caspase 5 (CASP5) (AID 2283137)
How it was run: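 Cell-free protease assay with bacterially expressed CASP5 and a fluorescent substrate, measured at 2 h. Values fitted relative to DMSO as baseline, from concentration-response series topping at 50 uM.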

[11] = target: rat CYP2C13, Cyp2c13 (gene 171521) (UniProt P20814); test: NVS_ADME_rCYP2C13: NovaScreen (NVS) CYP450-related Enzyme Activity (ADME) Assay for rat CYP2C13 (AID 2283121)
How it was run: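 Recombinant rat CYP2C13 with fluorogenic substrate, 0.75 h cell-free incubation; primary screen in duplicate at 10 uM, actives followed in concentration series. Fluorescence loss relative to acetonitrile control indicates inhibition.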

[12] = target: human Caspase 2 (CASP2), CASP2 (gene 835) (UniProt P42575); test: NVS_ENZ_hCASP2: NovaScreen (NVS) Enzymatic Assay for human Caspase 2 (CASP2) (AID 2283135)
How it was run: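 E. coli-expressed enzyme in a cell-free protease assay, fluorescence read 1 h after dosing. Compounds at 25 uM in duplicate, with concentration-response up to 50 uM for hits; loss of signal against DMSO baseline.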

[13] = target: rat CYP2D1, Cyp2d1 (gene 266684) (UniProt P10633); test: NVS_ADME_rCYP2D1: NovaScreen (NVS) CYP450-related Enzyme Activity (ADME) Assay for rat CYP2D1 (AID 2283122)
How it was run: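 Cell-free fluorescence enzyme-activity assay on extracted rat CYP2D1 protein, read 0.75 h after dosing. Primary screen in duplicate at 10 uM; qualifying chemicals then run in concentration-response to 20 uM max, loss-of-signal versus acetonitrile baseline.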

[14] = target: rat CYP2C11, Cyp2c11 (gene 29277) (UniProt P08683); test: NVS_ADME_rCYP2C11: NovaScreen (NVS) CYP450-related Enzyme Activity (ADME) Assay for rat CYP2C11 (AID 2283118)
How it was run: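 Cell-free recombinant rat enzyme with fluorescent substrate; readout 0.33 h after dosing, loss of signal versus acetonitrile control. Initial duplicate single-point at 10 uM; actives rerun in concentration series.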

Caspase-3 (Homo sapiens) = Caspase-3 (Homo sapiens) (UniProt P42574); test: NVS_ENZ_hCASP3: NovaScreen (NVS) Enzymatic Assay for human Caspase 3 (CASP3) (AID 2283139)
How it was run: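 Recombinant human caspase-3 from E. coli with a fluorogenic substrate, read by fluorescence 1 h after dosing. Primary screen in duplicate at 25 uM. Actives (for example ≥30% inhibition) rerun as concentration-response up to 50 uM.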

rat CYP2B1, gene 24300 = test: NVS_ADME_rCYP2B1: NovaScreen (NVS) CYP450-related Enzyme Activity (ADME) Assay for rat CYP2B1 (AID 2283117)
How it was run: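 Recombinant rat CYP2B1 with fluorogenic substrate, read at 0.75 h. Primary screen in duplicate at 10 uM; compounds meeting threshold (e.g., 30% inhibition) re-run in concentration-response up to 20 uM. Fitted against acetonitrile control.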

[15] = target: human Caspase 10 (CASP10), CASP10 (gene 843) (UniProt Q92851); test: NVS_ENZ_hCASP10: NovaScreen (NVS) Enzymatic Assay for human Caspase 10 (CASP10) (AID 2283133)
How it was run: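 Recombinant human caspase-10 from E. coli, cell-free fluorogenic substrate assay read 1 h after dosing. Primary duplicate screen at 25 uM; hits (e.g. ≥30% inhibition) run singly in concentration-response up to 50 uM, normalised to DMSO.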

Sequence of rat CYP2D2, Cyp2d26 (gene 25053) (P10634 whole entry, looked up): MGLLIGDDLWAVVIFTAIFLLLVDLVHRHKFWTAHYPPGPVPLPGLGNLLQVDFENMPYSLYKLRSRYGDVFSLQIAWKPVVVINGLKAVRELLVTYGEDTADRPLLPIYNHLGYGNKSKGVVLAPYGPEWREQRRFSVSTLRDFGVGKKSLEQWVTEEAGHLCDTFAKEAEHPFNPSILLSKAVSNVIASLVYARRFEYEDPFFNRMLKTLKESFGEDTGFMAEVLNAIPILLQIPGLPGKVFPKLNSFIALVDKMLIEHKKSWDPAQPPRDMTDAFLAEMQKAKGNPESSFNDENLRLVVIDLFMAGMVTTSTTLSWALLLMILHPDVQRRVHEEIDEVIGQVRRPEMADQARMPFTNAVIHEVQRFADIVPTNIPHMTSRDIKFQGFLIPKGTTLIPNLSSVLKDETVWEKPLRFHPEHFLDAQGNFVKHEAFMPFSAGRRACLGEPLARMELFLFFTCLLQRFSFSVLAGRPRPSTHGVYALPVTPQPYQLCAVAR
Sequence of rat CYP2C12, Cyp2c12 (gene 25011) (P11510 whole entry, looked up): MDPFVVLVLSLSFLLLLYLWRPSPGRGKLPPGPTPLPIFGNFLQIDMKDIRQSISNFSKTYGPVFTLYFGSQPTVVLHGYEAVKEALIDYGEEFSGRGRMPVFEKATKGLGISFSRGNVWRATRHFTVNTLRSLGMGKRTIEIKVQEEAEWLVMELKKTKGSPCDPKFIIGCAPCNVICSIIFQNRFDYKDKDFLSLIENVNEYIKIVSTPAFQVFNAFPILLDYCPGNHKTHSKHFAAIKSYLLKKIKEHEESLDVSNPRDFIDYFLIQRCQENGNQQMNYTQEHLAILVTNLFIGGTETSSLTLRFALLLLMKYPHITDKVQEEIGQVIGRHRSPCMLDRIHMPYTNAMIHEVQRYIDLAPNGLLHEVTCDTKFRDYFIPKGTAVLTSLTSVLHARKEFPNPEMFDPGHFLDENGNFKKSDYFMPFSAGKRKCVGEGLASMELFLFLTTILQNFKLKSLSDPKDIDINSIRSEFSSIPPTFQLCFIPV
Sequence of human Acetylcholinesterase (AChE), ACHE (gene 43) (P22303 whole entry, looked up): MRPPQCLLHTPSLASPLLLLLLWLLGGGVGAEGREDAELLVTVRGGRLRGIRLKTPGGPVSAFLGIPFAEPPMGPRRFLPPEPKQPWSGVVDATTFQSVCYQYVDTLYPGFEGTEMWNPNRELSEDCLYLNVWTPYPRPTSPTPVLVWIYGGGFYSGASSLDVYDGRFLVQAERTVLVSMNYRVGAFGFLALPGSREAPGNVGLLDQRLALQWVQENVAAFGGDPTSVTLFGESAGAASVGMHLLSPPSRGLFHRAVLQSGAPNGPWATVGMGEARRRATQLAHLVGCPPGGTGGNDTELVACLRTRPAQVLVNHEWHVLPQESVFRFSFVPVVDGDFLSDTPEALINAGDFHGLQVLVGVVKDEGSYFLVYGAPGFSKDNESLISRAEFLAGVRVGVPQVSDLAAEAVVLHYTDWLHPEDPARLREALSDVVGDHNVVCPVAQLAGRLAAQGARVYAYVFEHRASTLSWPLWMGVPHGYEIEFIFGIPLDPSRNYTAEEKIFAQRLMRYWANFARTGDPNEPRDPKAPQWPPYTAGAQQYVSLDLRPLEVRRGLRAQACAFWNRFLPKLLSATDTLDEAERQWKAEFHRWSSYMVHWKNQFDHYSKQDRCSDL
Sequence of human Acid Phosphatase 1 (ACP1), ACP1 (gene 52) (P24666 whole entry, looked up): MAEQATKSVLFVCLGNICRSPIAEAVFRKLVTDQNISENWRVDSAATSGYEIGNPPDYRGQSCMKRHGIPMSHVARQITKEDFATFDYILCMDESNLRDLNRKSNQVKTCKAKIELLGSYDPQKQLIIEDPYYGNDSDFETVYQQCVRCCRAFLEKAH
Sequence of human AKT serine/threonine Kinase 1 (AKT1), AKT1 (gene 207) (P31749 whole entry, looked up): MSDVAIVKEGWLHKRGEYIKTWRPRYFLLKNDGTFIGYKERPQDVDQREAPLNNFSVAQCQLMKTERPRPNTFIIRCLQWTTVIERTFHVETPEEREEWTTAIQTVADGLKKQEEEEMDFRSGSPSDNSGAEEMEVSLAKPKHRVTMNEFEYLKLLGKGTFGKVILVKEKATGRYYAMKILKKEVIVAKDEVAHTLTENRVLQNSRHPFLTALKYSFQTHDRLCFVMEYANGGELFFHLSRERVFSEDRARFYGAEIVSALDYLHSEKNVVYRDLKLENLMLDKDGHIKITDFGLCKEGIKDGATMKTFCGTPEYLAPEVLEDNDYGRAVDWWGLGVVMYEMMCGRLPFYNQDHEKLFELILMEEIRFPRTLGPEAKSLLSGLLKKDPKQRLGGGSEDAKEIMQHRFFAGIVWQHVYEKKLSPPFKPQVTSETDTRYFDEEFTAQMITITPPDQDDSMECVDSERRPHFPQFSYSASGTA
Sequence of rat CYP2A2, Cyp2a2 (gene 24895) (P15149 whole entry, looked up): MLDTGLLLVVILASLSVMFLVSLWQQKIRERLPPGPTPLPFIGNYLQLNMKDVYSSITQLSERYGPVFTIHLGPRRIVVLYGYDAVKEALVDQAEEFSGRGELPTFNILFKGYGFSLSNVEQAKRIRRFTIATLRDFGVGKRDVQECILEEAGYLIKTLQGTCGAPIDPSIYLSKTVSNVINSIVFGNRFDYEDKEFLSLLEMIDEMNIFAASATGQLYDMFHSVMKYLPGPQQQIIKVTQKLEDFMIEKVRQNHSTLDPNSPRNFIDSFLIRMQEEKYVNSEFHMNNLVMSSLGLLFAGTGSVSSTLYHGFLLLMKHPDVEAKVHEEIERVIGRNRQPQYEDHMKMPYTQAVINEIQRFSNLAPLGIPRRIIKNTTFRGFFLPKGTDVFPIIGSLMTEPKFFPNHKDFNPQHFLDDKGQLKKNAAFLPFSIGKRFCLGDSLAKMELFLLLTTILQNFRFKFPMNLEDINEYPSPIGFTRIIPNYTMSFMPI
Sequence of rat CYP2C13, Cyp2c13 (gene 171521) (P20814 whole entry, looked up): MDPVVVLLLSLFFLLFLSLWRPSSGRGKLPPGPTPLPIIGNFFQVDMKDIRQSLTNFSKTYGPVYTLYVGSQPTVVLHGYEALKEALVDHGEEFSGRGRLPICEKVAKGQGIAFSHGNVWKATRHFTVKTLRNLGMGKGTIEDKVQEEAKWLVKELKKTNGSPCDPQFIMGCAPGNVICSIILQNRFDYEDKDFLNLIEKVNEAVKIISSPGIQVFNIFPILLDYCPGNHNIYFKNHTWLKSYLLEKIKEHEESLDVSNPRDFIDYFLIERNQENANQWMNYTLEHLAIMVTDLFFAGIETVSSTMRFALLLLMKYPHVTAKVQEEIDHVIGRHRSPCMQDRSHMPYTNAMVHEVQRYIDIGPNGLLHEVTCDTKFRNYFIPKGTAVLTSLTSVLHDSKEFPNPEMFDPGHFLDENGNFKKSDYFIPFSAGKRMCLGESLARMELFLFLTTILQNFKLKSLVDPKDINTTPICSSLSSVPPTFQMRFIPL
Sequence of rat CYP3A2, Cyp3a2 (gene 266682) (P05183 whole entry, looked up): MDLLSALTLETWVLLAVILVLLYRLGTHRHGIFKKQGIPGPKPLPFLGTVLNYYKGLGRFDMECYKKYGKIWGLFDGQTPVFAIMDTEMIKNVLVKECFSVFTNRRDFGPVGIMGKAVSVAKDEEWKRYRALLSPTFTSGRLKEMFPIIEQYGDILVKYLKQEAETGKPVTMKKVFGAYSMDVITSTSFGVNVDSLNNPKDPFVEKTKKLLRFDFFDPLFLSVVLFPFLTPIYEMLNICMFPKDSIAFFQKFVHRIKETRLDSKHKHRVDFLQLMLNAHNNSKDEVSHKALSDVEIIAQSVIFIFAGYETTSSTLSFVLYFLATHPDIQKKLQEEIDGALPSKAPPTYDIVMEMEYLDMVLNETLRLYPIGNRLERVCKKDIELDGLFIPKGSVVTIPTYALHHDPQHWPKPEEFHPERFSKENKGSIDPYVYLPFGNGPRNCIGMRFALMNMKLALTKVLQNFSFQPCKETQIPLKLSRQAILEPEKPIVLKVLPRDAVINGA
Sequence of rat CYP2C11, Cyp2c11 (gene 29277) (P08683 whole entry, looked up): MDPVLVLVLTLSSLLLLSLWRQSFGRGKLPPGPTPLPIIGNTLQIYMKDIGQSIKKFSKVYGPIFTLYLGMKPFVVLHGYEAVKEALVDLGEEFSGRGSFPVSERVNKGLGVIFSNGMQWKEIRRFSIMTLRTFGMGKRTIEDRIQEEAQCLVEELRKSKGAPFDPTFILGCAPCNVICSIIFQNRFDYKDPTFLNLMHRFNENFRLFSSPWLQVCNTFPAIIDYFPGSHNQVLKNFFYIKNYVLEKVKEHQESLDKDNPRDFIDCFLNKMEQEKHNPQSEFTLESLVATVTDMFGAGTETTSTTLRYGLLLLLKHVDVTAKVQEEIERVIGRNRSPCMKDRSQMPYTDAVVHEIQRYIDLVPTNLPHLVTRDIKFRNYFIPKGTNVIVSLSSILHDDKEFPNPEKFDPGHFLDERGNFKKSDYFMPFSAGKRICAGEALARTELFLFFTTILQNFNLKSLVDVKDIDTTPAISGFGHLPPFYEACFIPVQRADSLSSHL
Sequence of human AMP-activated Protein Kinase, alpha 1 (AMPKa1), PRKAA1 (gene 5562) (Q13131 whole entry, looked up): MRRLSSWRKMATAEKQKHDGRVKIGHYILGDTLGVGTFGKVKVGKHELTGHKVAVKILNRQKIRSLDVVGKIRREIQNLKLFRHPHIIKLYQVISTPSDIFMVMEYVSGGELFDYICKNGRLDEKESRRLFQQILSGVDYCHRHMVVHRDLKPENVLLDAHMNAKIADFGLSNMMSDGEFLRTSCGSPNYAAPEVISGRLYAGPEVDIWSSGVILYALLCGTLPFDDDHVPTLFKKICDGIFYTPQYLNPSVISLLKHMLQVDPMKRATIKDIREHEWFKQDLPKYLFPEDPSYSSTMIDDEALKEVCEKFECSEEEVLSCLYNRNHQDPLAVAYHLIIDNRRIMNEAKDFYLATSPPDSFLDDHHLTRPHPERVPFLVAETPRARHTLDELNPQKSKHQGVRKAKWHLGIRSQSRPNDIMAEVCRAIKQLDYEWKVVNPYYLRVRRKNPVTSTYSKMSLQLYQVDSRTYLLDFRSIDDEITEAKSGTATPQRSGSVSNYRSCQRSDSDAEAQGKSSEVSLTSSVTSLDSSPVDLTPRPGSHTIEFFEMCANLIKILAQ

With `N#Cc1c(Cl)c(Cl)c(Cl)c(C#N)c1Cl` the outcome [1] was “inactive”, the outcome [2] was “inactive” and the outcome [3] was “inactive”. For the same compound, the AC50 (rat CYP3A1, gene 25642) was 1.22 µM (active), the AC50 [4] was 0.241 µM (active) and the outcome [5] was “inactive”. The AC50 [6] was 4.96 µM (active) and the outcome [7] was “inactive”.

`CCOCN(C(=O)CCl)c1c(C)cccc1CC` was tested, and the AC50 (rat CYP2C6, gene 293989) was 10 µM (active).

`[2H]C1([2H])[n+]2ccccc2-c2cccc[n+]2C1([2H])[2H]` was tested, and the outcome [2] was “inactive”, the AC50 [3] was 10 µM (active) and the outcome [5] was “inactive”.

`O=C(O)C(F)(F)C(F)(F)C(F)(F)C(F)(F)C(F)(F)C(F)(F)C(F)(F)F` was tested, and the AC50 [8] was 2.68 µM (active), the outcome (rat CYP3A1, gene 25642) was “inactive” and the outcome (Caspase-1 (Homo sapiens)) was “inactive”. The outcome [9] was “inactive” and the outcome [10] was “inactive”.

For `C#CCN1C(=O)COc2cc(F)c(N3C(=O)C4=C(CCCC4)C3=O)cc21`, the AC50 [11] was 0.992 µM (active), the AC50 [4] was 5.33 µM (active) and the outcome [12] was “inactive”. The outcome [9] was “inactive”.

`CCC(C)(NC(=O)c1cc(Cl)c(C)c(Cl)c1)C(=O)CCl` (stereo not drawn) was tested, and the outcome [11] was “inactive”.

In the case of `Oc1cc(Cl)ccc1Oc1ccc(Cl)cc1Cl`, the AC50 [3] is reported as 10 µM (active), the outcome [6] is reported as “inactive” and the outcome [9] is reported as “inactive”.

For `O=C(NC(=O)c1c(F)cccc1F)Nc1ccc(OC(F)(F)C(F)OC(F)(F)F)c(Cl)c1` (stereo not drawn), the outcome [2] was “inactive”.

With `COP(=S)(OC)Oc1ccc(SC)c(C)c1` the AC50 (rat CYP2C6, gene 293989) was 1.83 µM (active).

In the case of `Cc1[nH]c(=O)n(C(C)(C)C)c(=O)c1Cl`, the AC50 [13] is reported as 3.45 µM (active).

With `CCC(C)Nc1c([N+](=O)[O-])cc(C(C)(C)C)cc1[N+](=O)[O-]` (stereo not drawn) the outcome [11] was “inactive”.

With `CC(C)N(C(=O)COc1nnc(C(F)(F)F)s1)c1ccc(F)cc1` the AC50 [14] was 6.6 µM (active), the AC50 (rat CYP2C6, gene 293989) was 7.85 µM (active) and the AC50 [3] was 10 µM (active). The AC50 (rat CYP3A1, gene 25642) was 7.94 µM (active) and the AC50 [5] was 16.5 µM (active).

For `O=C1c2ccccc2C(=O)N1SC(Cl)(Cl)Cl`, the outcome [2] was “inactive” and the outcome (Caspase-3 (Homo sapiens)) was “inactive”.

For `CC(C)(C)C(O)C(Oc1ccc(Cl)cc1)n1cncn1` (stereo not drawn), the AC50 [8] was 0.32 µM (active), the AC50 (rat CYP2B1, gene 24300) was 5.58 µM (active) and the AC50 [14] was 4.45 µM (active). The AC50 [11] was 1.3 µM (active), the AC50 (rat CYP3A1, gene 25642) was 5.65 µM (active) and the AC50 [4] was 8.09 µM (active). The outcome [6] was “inactive” and the outcome [9] was “inactive”.

For `COC(=O)c1ccccc1S(=O)(=O)NC(=O)N(C)c1nc(C)nc(OC)n1`, the AC50 [15] was 6.07 µM (active) and the outcome [7] was “inactive”.

For `CN1CSC(=S)N(C)C1`, the AC50 (rat CYP2B1, gene 24300) was 3.9 µM (active) and the outcome (Caspase-1 (Homo sapiens)) was “inactive”.

In the case of `CNC(=O)CSP(=S)(OC)OC`, the AC50 (rat CYP2C6, gene 293989) is reported as 4.77 µM (active), the AC50 [4] is reported as 5.06 µM (active) and the outcome [7] is reported as “inactive”.

For `CCCN(CCOc1c(Cl)cc(Cl)cc1Cl)C(=O)n1ccnc1`, the outcome [1] was “inactive”, the AC50 [8] was 0.00934 µM (active) and the AC50 (rat CYP2B1, gene 24300) was 0.0338 µM (active). For the same compound, the AC50 [14] was 0.0766 µM (active), the AC50 [2] was 4.58 µM (active) and the AC50 (rat CYP2C6, gene 293989) was 0.166 µM (active). For the same compound, the AC50 [11] was 0.191 µM (active), the AC50 [13] was 1.22 µM (active) and the AC50 [3] was 0.159 µM (active). For the same compound, the AC50 (rat CYP3A1, gene 25642) was 0.549 µM (active) and the AC50 [4] was 1.39 µM (active).

`COC(=O)c1ccccc1CS(=O)(=O)NC(=O)Nc1nc(OC)cc(OC)n1` was tested, and the outcome [7] was “inactive”.
